Source: PubChem BioAssay
“And” between values parts separate entries of the source, which are not always exact repeats. Identical values can stand only once. The source made the active and inactive calls.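 The calls were made as follows, unless noted: active = compounds whose cell count with miR-34 switched on is under 0.7 times the count with it off; inactive = the rest.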

How the values were obtained:
[1] = system: Aerobactin synthetase IucA (Klebsiella pneumoniae); test: IucA aerobactin synthetase inhibitors, biochemical, Tocris library, absorbance (AID 1345561; call rule not given here;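 also: 100% = enzyme without compound and 0% = no enzyme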); settings: purified IucA enzyme assay, absorbance (OD) read-out; stronger effect = lower value;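 tested at 8 µM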
[2] = sensitizers of A549 cells to miR-34 induction, primary screen, imaging, A549 dox-inducible miR-34, nuclei and caspase counts (AID 1347080); settings: A549 miR-34 inducible, Hoechst nuclei count, 48 h
[3] = survival rescue of mitochondrial mutant cells in low glucose, primary screen, MELAS cybrids, Rieske KO mouse fibroblasts, CellTiter-Glo (AID 1508586;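 active = mean z-score across replicates of 1.96 or higher in either the MELAS or the Rieske mutant cell line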;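 also: z relative to plate mean and SD of compound and empty wells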)
[4] = viability rescue of complex I mutant cybrids, primary screen, cell-based, galactose medium, ATP luminescence (AID 1645843;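 active = z-score of at least 1.8 in each of two replicates, scored against plate mean and spread of sample wells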;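 also: positive z means more ATP and so rescue of galactose-driven cybrid death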); settings: complex I mutant cybrid cells, 72 h, stronger effect = higher value
[5] = inhibitors of Cryptococcus chitosan production, flow cytometry, Cibacron Brilliant Red staining (AID 1347148; call rule not given here;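 also: compound exposure lasted three days at 37 degrees C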); settings: Cryptococcus neoformans chitosan, stronger effect = lower value; at 10 µM unless noted
[6] = modifiers of HSF1 nuclear foci, imaging, Selleck Cancer Library (AID 1347162; in the data active = plate-normalised HSF1 focus index below about 0.46); settings: human cells, at 10 µM; SSMD: measured here: HSF1 foci SSMD mean; cell count: measured here: cell number; plate-normalised HSF1 focus index: stronger effect = lower value
[7] = hESC survival regulators, cell-based (AID 493140; call rule not given here;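 also: cells exposed to compounds for four days before counting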); settings: human embryonic stem cell survival screen; stronger effect = higher value
[8] = liver-stage malaria parasite growth inhibition, primary screen, cell-based, HepG2, luciferase luminescence, HepG2 viability (AID 624349; in the data active = parasite load remaining mostly below about 12%, no sharp cut-off; inactive = mostly above about 10%;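 also: 100% = mean of DMSO negative control wells on the same plate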); settings: P. berghei liver stage in HepG2, luciferase luminescence, concentration not given here; parasite load remaining: stronger effect = lower value; viability: measured here: HepG2 viability without parasites
[9] = stronger effect = lower value, cell number ratio, induced over uninduced
[10] = measured here: relative caspase fold change +Dox/-Dox
[11] = measured here: total cells with miR-34 induction, stronger effect = lower value
[12] = measured here: total cells without miR-34 induction
[13] = MELAS cybrid survival, CellTiter-Glo 48 h, stronger effect = higher value
[14] = Rieske KO mouse fibroblast survival, CellTiter-Glo 72 h

## CNC(CC(=O)O)C(=O)O (stereo unspecified)
[1]
  remaining activity: 97.3% (inactive)
[2]; [9]
  fold change: 0.825 (inactive) and 1.05 (inactive)
[2]; [10]
  fold change: 1.55 and 0.67
[2]; [11]
  cell count: 8200 and 8440
[2]; [12]
  cell count: 9940 and 8040
[3]; [13]
  z-score: -0.165 (inactive)
[3]; [14]
  z-score: -0.287
[4]
  z-score: 0.29 (inactive)

## COC(=O)C1=C(C)NC(C)=C(C(=O)OCCCN2CCC(c3ccccc3)(c3ccccc3)CC2)[C@H]1c1cccc([N+](=O)[O-])c1
[1]
  remaining activity: 116% (inactive)
[2]; [9]
  fold change: 0.98 (inactive)
[2]; [10]
  fold change: 1.09
[2]; [11]
  cell count: 562
[2]; [12]
  cell count: 574
[5]
  fold fluorescence: 5.27 [at 82 µM] (inactive)
[6]
  SSMD: -1.25
  cell count: 6310
  plate-normalised HSF1 focus index: 0.927 (inactive)
[4]
  z-score: -0.83 (inactive)

## CCN(CC)CCOC(=O)C1(c2ccc([N+](=O)[O-])cc2)CCCC1
[7]
  survival: 10.9 (inactive)
[8]
  parasite load remaining: 105% (inactive)
  viability: 84.2%
[1]
  remaining activity: 78.5% (inactive)
[2]; [9]
  fold change: 0.929 (inactive) and 1.02 (inactive)
[2]; [10]
  fold change: 1.89 and 0.688
[2]; [11]
  cell count: 8310 and 8650
[2]; [12]
  cell count: 8940 and 8460
[3]; [13]
  z-score: 0.368 (inactive)
[3]; [14]
  z-score: -0.484
[4]
  z-score: -1.09 (inactive)

## C/C=C1/C(=O)C[C@H]2[C@@H]3CCC4=CC(=O)CC[C@]4(C)[C@H]3CC[C@]12C
[1]
  remaining activity: 104% (inactive)
[2]; [9]
  fold change: 0.844 (inactive)
[2]; [10]
  fold change: 3.69
[2]; [11]
  cell count: 6570
[2]; [12]
  cell count: 7790
[4]
  z-score: -0.33 (inactive)

## COc1cc2ncnc(Nc3ccc(Cl)cc3F)c2cc1OC
[1]
  remaining activity: 98.6% (inactive)
[2]; [9]
  fold change: 0.989 (inactive) and 1 (inactive)
[2]; [10]
  fold change: 0.8 and 1.6
[2]; [11]
  cell count: 5840 and 6100
[2]; [12]
  cell count: 5900 and 6080
[3]; [13]
  z-score: -0.209 (inactive)
[3]; [14]
  z-score: -0.0991
[4]
  z-score: 0.365 (inactive)

## O=C(CCCCCN1C(=O)c2cccc3cccc(c23)C1=O)NO
[1]
  remaining activity: 87.2% (inactive)
[2]; [9]
  fold change: 0.869 (inactive) and 1.23 (inactive)
[2]; [10]
  fold change: 0.881 and 1.17
[2]; [11]
  cell count: 1710 and 2290
[2]; [12]
  cell count: 1970 and 1860
[3]; [13]
  z-score: 1.18 (inactive)
[3]; [14]
  z-score: 1.2
[4]
  z-score: -0.53 (inactive)
